Here are results for 40 compounds from PubChem BioAssay (EPA / NIEHS).

SMILES strings stand for the structures. Activity calls are given as the source filed them. How the source made its calls: active means hit-call score of the fitted dose curve at least 0.9, where 1 is the maximum; inactive means score below 0.9.

Read-out in this test: Intercellular Adhesion Molecule 1 (ICAM1), ICAM1 (gene 3383)
Description: BSK_KF3CT_ICAM1: BioMAP Diversity Plus: KF3CT Assay for Intercellular Adhesion Molecule 1 (ICAM1) Biomarker Activity (AID 2283067). Particulars: primary human keratinocytes with fibroblasts; actives raise or lower the signal. How it is done: BSK_KF3CT is a cell-based, multiplexed-readout assay that uses keratinocytes and foreskin fibroblasts, a human skin primary cell co-culture, with measurements taken at 24 hours after chemical dosing in a 96-well plate.BSK_KF3CT_ICAM1 is an assay component measured in the BSK_KF3CT assay. It measures ICAM-1 antibody related to regulation of gene expression using ELISA technology.Data from the assay component BSK_KF3CT_ICAM1 was analyzed into 1 assay endpoint. This assay endpoint, BSK_KF3CT_ICAM1, was analyzed with bidirectional fitting relative to DMSO as the negative control and baseline of activity. Using a type of binding reporter, gain or loss-of-signal activity can be used to understand changes in the signaling as they relate to the gene ICAM1. Furthermore, this assay endpoint can be referred to as a primary readout, because this assay has produced multiple assay endpoints where this one serves a signaling function. To generalize the intended target to other relatable targets, this assay endpoint is annotated to the cell adhesion molecules intended target family, where the subfamily is Immunoglobulin CAM.
The levels of cell surface (or secreted, indicated by the prefix "s") biomarker endpoints were measured by ELISA. Overt cytotoxicity to cells in confluent adherent cultures (all systems other than the BT system) was assessed by measuring total protein levels using sulforhodamine B (SRB) staining in parallel cultures at the time of biomarker measurements, indicated as SRB endpoints. For proliferation assays for adherent cell types, individual cell types are cultured at sub-confluence and relative cell numbers quantified by SRB staining at time points optimized for each system (48 h: 3C and CASM3C systems; 72 h: BT and HDF3CGF systems; 96 h: SAg system). SRB was performed by staining cells with 0.1% SRB after fixation with 10% TCA and reading wells at 560 nm.Viability and proliferation of PBMC (T cells) was quantified by Alamar Blue reduction for the SAg and BT systems. For PBMC viability (referred to as PBMC Cytotoxicity within the assay endpoint names), cells were plated (75,000/well in a 96-well plate) and then chemical samples added for 1 h before addition of activators, SEB and TSST-1 (20 ng/mL final concentration each). Cells were incubated for 90 h. Then, Alamar Blue (20 uL/well) (Invitrogen, Cat DAL1100) was added for 6 h, and the plates were read with a fluorescence microplate reader at 546/580 nm (excitation/emission). For PBMC proliferation, cells were plated and activated as above but incubated for only 16 h prior to addition of Alamar Blue. Plates were read after 6 h.
Take `N#Cc1cccnc1`: the result was inactive.

Regarding `CCOP(=S)(OCC)OP(=S)(OCC)OCC`, the outcome was inactive.

On to `Oc1ccc(Cc2ccc(O)cc2)cc1`, for which the result was inactive.

As for `Cc1cc(C)cc(C)c1`, the outcome was inactive.

`Oc1cc(Cl)c(Cl)cc1Cl`: the result was inactive.

On to `COCC(=O)N(c1c(C)cccc1C)[C@H](C)C(=O)OC`, for which the outcome was inactive.

For the compound `Cc1cc(Cl)ccc1OC(C)C(=O)O` (stereo not given), the outcome was inactive.

As to `CCOP(=S)(OCC)SCS(=O)(=O)C(C)(C)C`, the outcome was inactive.

For the compound `Oc1c(Br)cc(Br)cc1Br`, the outcome was inactive.

As for `c1ccc(-c2cccc(-c3ccccc3)c2)cc1`, the outcome was inactive.

Regarding `COc1ccccc1N`, the outcome was inactive.

With `Cc1ccccc1OP(=O)(Oc1ccccc1C)Oc1ccccc1C`, the result was inactive.

`O=C(N[C@H]1CN2CCC1CC2)c1ccc2c(c1)OCCO2`: the result was inactive.

Usually AC50 stands for the concentration at which the activity in the assay is half-maximal. Regarding `CC(C)N(C(=O)CCl)c1ccccc1`, the AC50 was 28.5 µM (active).

As for `CC(C=O)Cc1ccc2c(c1)OCO2` (stereo not given), the outcome was inactive.

`OCCCCO`: the outcome was inactive.

For `CC1(C)[C@H](C(=O)O[C@H](C#N)c2cccc(Oc3ccccc3)c2)[C@@H]1/C=C(\Cl)C(F)(F)F`, the result was inactive.

In the case of `CC(C)O.CC(C)O.OCCN(CCO)CCO.OCCN(CCO)CCO.[Ti]`, the outcome was inactive.

In the case of `CC(C)(C)c1ccccc1O`, the outcome was inactive.

In the case of `O=C(Cc1ccccc1)OCCc1ccccc1`, the result was inactive.

In the case of `O=[N+]([O-])c1ccc(Nc2ccccc2)cc1`, the result was inactive.

As to `OC(Cc1ccccc1Cl)(Cn1cncn1)C1(Cl)CC1` (stereo not given), the outcome was inactive.

In the case of `Cc1c([N+](=O)[O-])c(C)c([N+](=O)[O-])c(C(C)(C)C)c1[N+](=O)[O-]`, the result was inactive.

For `O=[N+]([O-])c1cccc2ccccc12`, the outcome was inactive.

For `Cc1ccc2nc3sc(=O)sc3nc2c1`, the AC50 was 3.16 µM (active).

Consider `Nc1c(Oc2ccccc2)cc(O)c2c1C(=O)c1ccccc1C2=O`, for which the result was inactive.

`CC(C)=CC1C(C(=O)OCc2cccc(Oc3ccccc3)c2)C1(C)C` (stereo not given): the outcome was inactive.

On to `CCOC(=O)CCN(SN(C)C(=O)Oc1cccc2c1OC(C)(C)C2)C(C)C`, for which the outcome was inactive.

`CCOP(=O)(OCC)SCCSCC`: the outcome was inactive.

Turning to `Cc1ccccc1OP(=O)(Oc1ccccc1)Oc1ccccc1`, the result was inactive.

Take `C[C@]12CC[C@@H](O)C[C@@H]1CC[C@@H]1[C@@H]2CC[C@]2(C)C(=O)CC[C@@H]12`: the result was inactive.

For `O=S(=O)(c1ccc(Cl)cc1)c1cc(Cl)c(Cl)cc1Cl`, the result was inactive.

With `CCOC(=O)C(SP(=S)(OC)OC)c1ccccc1` (stereo not given), the result was inactive.

For `O=C(CCl)NCO`, the outcome was inactive.

With `CC(C)(C)c1cc([N+](=O)[O-])cc(C(C)(C)C)c1O`, the result was inactive.

Take `CCOC(=O)CC(=O)CCl`: the result was inactive.

With `CCOP(=O)(OCC)OC(=CCl)c1ccc(Cl)cc1Cl`, the result was inactive.

As for `O=S(=O)(C(Cl)(Cl)Cl)C(Cl)(Cl)Cl`, the AC50 was 2.15 µM (active).

In the case of `Cc1cc(Cl)ccc1N`, the outcome was inactive.

`OC(Cc1ccccc1Cl)(Cn1[nH]cnc1=S)C1(Cl)CC1` (stereo not given): the outcome was inactive.
